From PubChem BioAssay AID1159580 (chemical genetic matrix, 2015)
The campaign covered roughly 5,500 compounds. About 2,000 (36%) were called active. Not shown: some 18% with an inconclusive outcome. Cut-off read from the data, not from the text of the source: active = normalized growth mostly below about 0.91 (no sharp cut-off); inconclusive = no clear call, values can overlap the other calls; inactive = mostly above about 0.92. The list shows a part of the results.

Experiment: chemical genetic growth profiling, strain panel (AID 1159580);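 note: tested at 20 µM; growth read once vehicle control cultures reached saturation at 30 °C; 1 = growth at the plate median or of vehicle wells; lower values mean less growth of the strain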
Conditions: growth OD
[1] = S. cerevisiae deletion strains, locus YAL013W, strain DEP1, hits give low values
[2] = S. cerevisiae deletion strains, locus YBR229C, strain ROT2, hits give low values
[3] = S. cerevisiae deletion strains, locus YDL101C, strain DUN1, hits give low values
[4] = S. cerevisiae deletion strains, locus YDR150W, strain NUM1, hits give low values
[5] = S. cerevisiae deletion strains, locus YEL061C, strain CIN8, hits give low values
[6] = S. cerevisiae deletion strains, locus YGR078C, strain PAC10, hits give low values
[7] = S. cerevisiae deletion strains, locus YHR030C, strain SLT2, hits give low values
[8] = S. cerevisiae deletion strains, locus YHR087W, strain rtc3, hits give low values
[9] = S. cerevisiae deletion strains, locus YJL187C, strain SWE1, hits give low values
[10] = S. cerevisiae deletion strains, locus YJR043C, strain POL32, hits give low values
[11] = S. cerevisiae deletion strains, locus YJR075W, strain HOC1, hits give low values
[12] = S. cerevisiae deletion strains, locus YLR039C, strain RIC1, hits give low values
[13] = S. cerevisiae deletion strains, locus YLR058C, strain SHM2 (second series), hits give low values
[14] = S. cerevisiae deletion strains, locus YLR085C, strain ARP6, hits give low values
[15] = S. cerevisiae deletion strains, locus YLR262C, strain YPT6, hits give low values
[16] = S. cerevisiae deletion strains, locus YML094W, strain GIM5, hits give low values
[17] = S. cerevisiae deletion strains, locus YMR219W, strain ESC1, hits give low values
[18] = S. cerevisiae deletion strains, locus YMR263W, strain SAP30, hits give low values
[19] = S. cerevisiae deletion strains, locus YNL153C, strain GIM3, hits give low values
[20] = S. cerevisiae deletion strains, locus YNL298W, strain CLA4 (second series), hits give low values
[21] = S. cerevisiae deletion strains, locus YNL322C, strain KRE1, hits give low values
[22] = S. cerevisiae deletion strains, locus YNR030W, strain Alg12, hits give low values
[23] = S. cerevisiae deletion strains, locus YOL006C, strain TOP1, hits give low values
[24] = S. cerevisiae deletion strains, locus YPL055C, strain LGE1, hits give low values
[25] = S. cerevisiae deletion strains, locus YPL241C, strain CIN2, hits give low values
[26] = S. cerevisiae deletion strains, locus YPR135W, strain CTF4, hits give low values
[27] = S. cerevisiae deletion strains, locus YAL040C, strain CLN3, hits give low values
[28] = S. cerevisiae deletion strains, locus YCL061C, strain MRC1 (second series), hits give low values
[29] = S. cerevisiae deletion strains, locus YDR363W, strain ESC2, hits give low values
[30] = S. cerevisiae deletion strains, locus YER002W, strain NOP16, hits give low values
[31] = S. cerevisiae deletion strains, locus YGR229C, strain SMI1, hits give low values
[32] = S. cerevisiae deletion strains, locus YMR307W, strain GAS1, hits give low values
[33] = S. cerevisiae deletion strains, locus YNL175C, strain NOP13, hits give low values
[34] = S. cerevisiae deletion strains, locus YNL197C, strain WHI3, hits give low values
[35] = S. cerevisiae deletion strains, locus YNL224C, strain SQS1, hits give low values
[36] = S. cerevisiae deletion strains, locus YOR083W, strain WHI5 (second series), hits give low values

Measured: normalized growth

O=C(NNC(=O)c1ccccc1[N+](=O)[O-])c1ccc(Cl)cc1
active: [10] 0.869
inactive: [1] 1.02 | [2] 1.03 | S. cerevisiae deletion strains, locus YCL061C, strain MRC1, hits give low values 1.02 | [3] 0.981 | [4] 0.904 | [5] 1.01 | [6] 0.995 | [7] 1.14 | [8] 0.994 | [9] 1 | [11] 0.991 | S. cerevisiae deletion strains, locus YKL190W, strain CNB1, hits give low values 1.01 | [12] 1.03 | [13] 1.01 | [14] 1.05 | [15] 1.01 | [16] 1.02 | [17] 1.02 | [18] 0.91 | [19] 0.993 | [20] 1.04 | [21] 1.01 | [22] 1.03 | [23] 1.13 | [24] 0.9 | [25] 1.03 | [26] 1.16

O=C(c1cc(O)c(O)c([N+](=O)[O-])c1)c1ccccc1F
inactive: [27] 0.964 | [28] 0.953 | [29] 0.98 | [30] 0.978 | [6] 0.977 | [31] 0.886 | [32] 0.966 | [33] 0.985 | [34] 0.97 | [35] 0.969 | [36] 0.996 | [25] 0.99

Cc1ccc(C(=O)O[C@H](C(=O)O)[C@H](OC(=O)c2ccc(C)cc2)C(=O)O)cc1
inactive: [27] 1.01 | [28] 1 | [4] 1.01 | [29] 1.03 | [30] 1.01 | [31] 1.01 | [32] 0.99 | [33] 1 | [34] 1 | [35] 1 | [36] 0.997 | [24] 0.999

Cc1ccc(C(=O)c2ccccc2[N+](=O)[O-])cc1
inactive: [1] 0.989 | [2] 0.99 | [3] 0.983 | [4] 0.957 | [5] 0.979 | [6] 0.982 | [7] 0.797 | [8] 0.964 | [9] 0.987 | [10] 0.99 | [11] 0.943 | [12] 0.913 | [13] 0.995 | [14] 0.9 | [15] 0.948 | [16] 0.96 | [17] 0.98 | [18] 0.98 | S. cerevisiae deletion strains, locus YNL128W, strain TEP1, hits give low values 1.01 | [19] 0.954 | [20] 0.934 | [21] 0.997 | [22] 0.939 | [23] 0.779 | [24] 0.946 | [26] 0.8 | S. cerevisiae strains, strain wild type, hits give low values 1
active: [32] 0.622 | [25] 0.828

CCOC(=O)CSc1nnc(-c2cc(C(C)(C)C)nn2Cc2cccc(C)c2)n1C1CCCCC1
inactive: [1] 1.03 | [2] 0.989 | [3] 1.01 | [4] 1 | [5] 0.997 | [6] 1.01 | [31] 0.993 | [7] 0.92 | [8] 0.986 | [9] 0.994 | [10] 0.994 | [11] 0.98 | [12] 0.909 | [13] 0.99 | [14] 0.975 | [15] 0.901 | [16] 1.02 | [17] 0.998 | [18] 1 | [19] 1.02 | [20] 1 | [21] 0.994 | [22] 0.987 | [24] 1.03 | [25] 0.968 | [26] 1.01
